Out of some 420,000 compounds screened, about 64,000 (15%) were called active. About 27% were inconclusive and are not listed. Calls follow the shape of the dose curve; as a rule, active = well fitted inhibition curve with a large enough effect; inconclusive = small, poorly fitted or top-dose-only effect; inactive = flat fitted curve, though single readings scatter. Only a sample is shown. A call without a number means that no potency is given here.
Potency is read from the fitted curve at half-maximal effect.

The experiment is described as follows: qHTS for Inhibitors of human tyrosyl-DNA phosphodiesterase 1 (TDP1): qHTS in cells in absence of CPT. Also: nearly all actives have a fitted effect of over 55% in size. As to conditions: DT40 Tdp1-/- hTDP1 cells, no CPT, ATP luminescence, 48 h; activity change, negative = growth inhibition: at 46.2 µM (top of the series). The gist of the method:
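Chicken DT40 Tdp1-/- cells complemented with human TDP1, screened without camptothecin (DMSO vehicle only), 400 cells/well. Compounds pin-transferred, cells incubated at 37 °C for at least 48 hr. Growth read as ATP-dependent luminescence (CellTiter-Glo, 30 min at RT).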
As for `CCCCN(CC(=O)NC(C)(C)C)C(=O)C(=O)Nc1ccc2c(c1)OCCO2`, the Potency entry was “inactive”. In the case of `CCOc1cc(/C=N/NC(=O)c2cccc(S(=O)(=O)N3CCOCC3)c2)ccc1OCC(=O)N(C)C` it was “inactive”; in that of `Cc1ccc(Cl)cc1N1CCN(S(=O)(=O)c2cc3[nH]c(=O)c(=O)[nH]c3cc2C)CC1`, “inactive”. As to `COc1ncc2nc(-c3ccc(Cl)cc3)c(=O)n(-c3ccccc3)c2n1`, the Potency entry was “inactive”.

As to `COc1ccc(CCNC(=O)CN2C(=O)CCSc3ccccc32)c(OC)c1`, the Potency entry is “inactive”. In the case of `COc1ccc(CCc2nc(-c3cccs3)no2)cc1` it was “inactive”; in that of `COCCNC(=O)c1ccccc1NS(=O)(=O)c1ccc(C)c([N+](=O)[O-])c1`, “inactive”.

`CC(=O)c1nn(-c2cccc(C(F)(F)F)c2)c(=O)[nH]c1=O`: the Potency result was “inactive”. In the case of `COc1ccc(CCNc2nc(C)cc(C)n2)cc1OC` it was “inactive”.

For the molecule `Cc1cnc(NC(=O)Cn2cnc3c2c(=O)n(C)c(=O)n3C)s1`, the Potency entry was “inactive”.

Turning to `Cc1cc(C)nc(N(C#N)CC(=O)Nc2ccccc2)n1`, the Potency entry is “inactive”. On to `CCOC(=O)c1c(NC(=O)C2CCN(S(=O)(=O)c3ccc(Cl)cc3)CC2)sc2c1CCCC2`, for which the Potency entry was “inactive”. In the case of `CCN1C(=NCC(C)C)N[C@@H](CCc2ccccc2)[C@H](C(=O)NCC(C)C)[C@H]1C` it was 13 µM (active); in that of `Clc1ccc(CSc2nnc(/C=C/c3ccccc3)o2)c(Cl)c1`, “inactive”.

On to `O=C(CSCc1ccccc1Cl)NNC(=O)c1ccccc1`, for which the Potency result is “inactive”.

For the molecule `CC1CCN(C(=O)C2CCN(S(=O)(=O)N3CCC4(CC3)OCCO4)CC2)CC1`, the Potency result was “inactive”. The result for `Cc1cc(C)c[n+](-c2nc3ccccc3nc2[N-]S(=O)(=O)c2cccs2)c1` reads “inactive”.

In the case of `Cc1n[nH]c(=O)c2c(NC(=O)COC(=O)c3ncc(Cl)c(Cl)c3Cl)oc(C)c12`, the Potency result is “inactive”.

In the case of `Cc1ccc(S(=O)(=O)NCCC(=O)Nc2ccc(C)c(Cl)c2)cc1C`, the Potency result is “inactive”.

Regarding `COc1cccc(C(=O)Nc2ccc3oc(-c4ccc5ccccc5c4)nc3c2)c1`, the Potency was 10.3 µM (active).

On to `O=C(CC1C(=O)NCCN1CC(c1ccccc1)c1ccccc1)NCCc1cn[nH]c1` (stereo unspecified), for which the Potency entry is “inactive”.

In the case of `CCN(C(=O)Cc1c(C(=O)O)n(CC)c2ccccc12)c1ccccc1C`, the Potency result is “inactive”. `COc1ccccc1C(=O)c1ccccc1C(=O)c1ccccc1`: the Potency was 18.4 µM (active).

With `O=C(c1ccc2c(c1)C(=O)N(c1ccc(Cl)cc1)C2=O)N1CCN(c2ccccn2)CC1`, the Potency entry is “inactive”. In the case of `CCN1CCN(Cc2nc3c(c(=O)n(C)c(=O)n3C)n2CC(=O)c2ccccc2)CC1` it was “inactive”; in that of `Cc1nc(N)nc(SCc2ccc([N+](=O)[O-])cc2)c1N`, 25.9 µM (active); in that of `Cc1ccc2c(c1)-c1c(cnn1CC(=O)Nc1ccccc1C#N)CO2`, “inactive”. In the case of `COc1ccc(/C(O)=C2/C(=O)C(=O)N(c3nc(C)c(C)s3)C2c2ccco2)cc1` (stereo unspecified), the Potency entry was “inactive”. As for `CCCCNC(=O)CSc1nnc(-c2ccco2)n1C`, the Potency entry is “inactive”. In the case of `O=C(NCc1ccccn1)Nc1ccc(F)cc1` it was “inactive”. For `O=C(NNS(=O)(=O)c1ccccc1C(F)(F)F)c1cc2ncc(C(F)(F)F)cc2s1`, the Potency entry was “inactive”.

In the case of `COc1ccc(C/C(C)=N/NC(=O)c2ccncc2)cc1`, the Potency entry is “inactive”.

On to `Cc1ccc2c(c1)N(CCCC(=O)NCc1cccnc1)C(=O)CO2`, for which the Potency result was “inactive”. The result for `Oc1ccc2c(c1)OCC1c3cc4c(cc3OC21)OCO4` (stereo unspecified) reads “inactive”.

Turning to `Cc1cccc(C(=O)OCC(=O)Nc2sccc2C(N)=O)c1C`, the Potency result was “inactive”.

Take `Cc1ccc(S(=O)(=O)NC2(C(F)(F)F)NC(=O)N(CCc3ccccc3)C2=O)cc1` (stereo unspecified): the Potency result is “inactive”.

Regarding `COc1cc2c(cc1OC)C(COc1ccc(F)cc1)N(C(=O)c1ccccc1F)CC2` (stereo unspecified), the Potency is 16.4 µM (active). With `CCOC(=O)CSc1nnc(CNC(=O)c2cccs2)n1-c1cc(OC)ccc1OC`, the Potency result was “inactive”. For the molecule `O=C(Nc1ccc(C(=O)O)c(O)c1)c1ccccc1`, the Potency entry was “inactive”. As for `C[C@H](O)[C@@H]1C(=O)N2CCc3ccc(N4CCOCC4)cc3[C@@H]2C[C@@H]1N(C)C(=O)C(C)(C)C`, the Potency entry was “inactive”. In the case of `O=S(=O)(c1cccc(Cn2nnc(-c3ccc(F)cc3)n2)c1)N1CCOCC1` it was 20.6 µM (active). The result for `Cc1ccc(NC(=S)NCCN2CCOCC2)cc1` reads “inactive”; that for `CCCn1nc(C(=O)Nc2ccc3nc(C)sc3c2)c2ccccc2c1=O`, 18.4 µM (active); that for `COc1ccc(C(C)=O)cc1COc1ccc(Cl)c(C)c1`, 9.2 µM (active).

For `CCOC(=O)c1cccc(NC(=O)c2cc(CN3CCCC3)on2)c1`, the Potency entry is “inactive”. In the case of `COc1ccc(C(=O)N2CCCC(C(=O)c3ccccc3OC)C2)cc1OC` (stereo unspecified) it was “inactive”; in that of `Cc1c(Cl)cccc1NC(=S)N(Cc1ccccc1)Cc1cccnc1`, “inactive”.

For the molecule `COc1cc(OC)c(C2=NOC(C(=O)Nc3c(C)n(C)n(-c4ccccc4)c3=O)C2)cc1Cl` (stereo unspecified), the Potency entry is “inactive”. Turning to `CCC1Oc2ccccc2N(CC(=O)NCCCN2CCN(CC)CC2)C1=O` (stereo unspecified), the Potency result was “inactive”. On to `Cc1cc(C)n(-c2nnc(N3CCN(c4ccccc4)CC3)nn2)n1`, for which the Potency result was “inactive”.

`O=C(COC(=O)C1CC2C=CC1C2)Nc1ccccc1` (stereo unspecified): the Potency entry is “inactive”. The result for `CCC(C(=O)NC1CCCC1)N(C(=O)Cn1nnc(-c2ccc(C)o2)n1)c1ccc(OC)c(OC)c1` (stereo unspecified) reads “inactive”. The result for `CC(C)(C)C(=O)NC1CC2CCCC(C1)N2C(=O)Nc1ccccc1F` (stereo unspecified) reads “inactive”. `CN1CCC(=NNC(=O)CN(c2cccc(Cl)c2)S(C)(=O)=O)CC1`: the Potency entry was “inactive”.

With `C[N+](C)(C)CCNC(=O)c1c(O)c2c([nH]c1=O)CCCC2`, the Potency result is “inactive”.

For `Cc1ccc(NC(=O)CSc2nnc(CNC(=O)c3ccccc3F)o2)cc1`, the Potency result is “inactive”.

Regarding `c1ccc2cc(C3=NCCN3)ccc2c1`, the Potency entry was “inactive”.

For the molecule `Cc1ccc(-c2cc(C(=O)N3CCc4ccccc4C3)no2)cc1`, the Potency result was “inactive”. The result for `CCc1ccc(C2C(C#N)=C(N)Oc3n[nH]c(CC(=O)OC)c32)cc1` (stereo unspecified) reads “inactive”. In the case of `O=C(Nc1cccc(Cl)c1)OCc1ccccn1` it was “inactive”; in that of `CCCCc1ccc(S(N)(=O)=O)cc1`, “inactive”; in that of `COc1ccc(N2CCN(C(=O)c3ccc4c(Cl)c5c(nc4c3)CCCC5)CC2)cc1`, 20.6 µM (active). In the case of `COc1ccc2ccn(C)c2c1` it was “inactive”. As for `Cc1ccc(NC(=O)C2CCCN2C(=O)OCc2ccccc2)cc1C` (stereo unspecified), the Potency entry was “inactive”.

In the case of `O=C(Nc1cccc2ccccc12)NC1CC1`, the Potency entry is “inactive”. As to `COc1ccc(-n2c(=O)c(C)nc3cnc(N4CCOCC4)nc32)cc1`, the Potency result is “inactive”. In the case of `COc1ccccc1N1CCN(CCCNC(=O)c2cnn(-c3ccccc3Cl)c2C2CCN(C(=O)OC(C)(C)C)CC2)CC1` it was 5.8 µM (active). With `CCOc1ccc(C(C)=O)cc1COC(=O)CN1C(=O)NC2(CCCC2)C1=O`, the Potency entry is “inactive”.

In the case of `Cc1ccc(-c2c[n+](=O)c3c(n2[O-])CCC3)cc1`, the Potency result was “inactive”. In the case of `CCN(CC)S(=O)(=O)c1ccc(N2CCOCC2)c(NC(=O)c2ccc(=O)n(C)n2)c1` it was “inactive”; in that of `Cc1cc(Cl)ccc1C(=O)C1CCCN(C(=O)c2ccc3c(c2)OCO3)C1` (stereo unspecified), 8.2 µM (active); in that of `COc1ccc(CN2CCC(n3nccc3NC(=O)CCCc3ccccc3)CC2)cc1C`, 29.1 µM (active). In the case of `COc1ccc(OC)c(Nc2nc(-c3ccc(O)c(O)c3)cs2)c1` it was 1.16 µM (active); in that of `CC1CCCCN1C(=S)NCc1ccccc1` (stereo unspecified), “inactive”. As to `COC(=O)C1=C(C)NC(=O)NC1/C=C/c1ccccc1` (stereo unspecified), the Potency entry is “inactive”. Regarding `O=C(CSc1ccc(-c2ccco2)nn1)Nc1cccc(F)c1`, the Potency is 20.6 µM (active). In the case of `O=C(COC(=O)c1cc([N+](=O)[O-])ccc1NCc1ccccc1)NC1CCCCC1` it was “inactive”; in that of `CC(C)CC[n+]1ccn(C2=C([O-])c3ccccc3C(=O)/C2=N\S(=O)(=O)c2ccccc2)c1`, 10.3 µM (active); in that of `COc1cc(NC(=O)COC(=O)CSc2ccc3ccccc3c2)c(C)cc1[N+](=O)[O-]`, “inactive”. `COc1cc(C(=O)N2C(=O)c3cccc(N)c3C2=O)cc(OC)c1OC`: the Potency entry is “inactive”.

For `CCc1cccc(-n2nnc(-c3nsc(NC(=O)c4ccc(C)cc4)n3)c2C)c1`, the Potency is 8.2 µM (active).

For the molecule `Cc1ccc(C(=O)Nc2c(-c3ccccc3)[nH][nH]c2=O)cc1`, the Potency entry was “inactive”. For the molecule `CCOc1cc(C)ccc1OCc1nnc(SCC(=O)Nc2cccc(C(=O)O)c2)n1-c1ccccc1`, the Potency entry is “inactive”. For the molecule `Cc1c(NC(=O)CSc2nnnn2-c2ccc(C(=O)O)cc2)c(=O)n(-c2ccccc2)n1C`, the Potency result was “inactive”. Take `COc1ccccc1CNC(=O)COC(=O)c1sc(C)nc1C`: the Potency entry is “inactive”. The result for `CCC(CC)C(=O)Nc1cccc(C(=O)N2CCCC2)c1` reads “inactive”; that for `CCOC(=O)N1CCc2c(sc3c2c(=O)n(Cc2ccccc2)c(=O)n3CC(=O)Nc2cccc(C)c2)C1`, “inactive”; that for `CN(CCc1ccccn1)C(=O)c1ccc(OC2CCN(CCc3ccccc3)CC2)cc1`, “inactive”. In the case of `Cn1c(=O)c2c(SCC(=O)N3CCOCC3)nc(C3CC3)nc2n(C)c1=O` it was “inactive”; in that of `COc1ccc(Nc2ncc(C(=O)Nc3cc(C)ccc3OC)c3ccccc23)cc1`, 23.1 µM (active). As to `COc1ccc(OCCCC(=O)NCCc2ccccc2)cc1`, the Potency result was “inactive”. The result for `COc1ccc(CN2C(=O)C(NC(=O)c3cccc(C)c3)(C(F)(F)F)N=C2c2ccccc2)cc1` (stereo unspecified) reads 20.6 µM (active). The result for `O=C(NC(Cc1ccccc1)C(=O)N1CCCC(C(F)(F)F)C1)c1ccccc1` (stereo unspecified) reads “inactive”; that for `Clc1ccc(C2CC(c3cccs3)n3ncnc3N2)cc1Cl` (stereo unspecified), “inactive”. Regarding `COc1ccc(OC)c(/C(C)=N\NC(=O)c2cc3cc(Cl)ccc3n2C)c1`, the Potency is 4.61 µM (active). Turning to `O=c1cnnc(Nc2ccccc2F)[nH]1`, the Potency result is “inactive”. The result for `C/C(Cn1nnc2ccccc21)=N\OC(=O)c1cc(F)c(F)cc1Cl` reads “inactive”; that for `O=C(NCCC1=CCCCC1)c1ccc2c(c1)N(Cc1ccccc1F)C(=O)c1ccccc1S2(=O)=O`, 16.4 µM (active); that for `O=C(/C=C/c1ccc(Cl)cc1)N1CCN(c2ccccc2[N+](=O)[O-])CC1`, “inactive”. `COc1ccc2sc(-c3ccc(N(C)C)cc3)c(C#CCO)c2c1`: the Potency is 18.4 µM (active).

For the molecule `CCCCNC(=O)C[C@@H]1C[C@@]2(C(=O)OCC)CCC=C2N(Cc2cccc3ccccc23)C1=O`, the Potency was 16.4 µM (active). The result for `Clc1ccc(Cl)c(Oc2ccc(Oc3nc(Cl)ccc3Cl)cc2)n1` reads “inactive”. Regarding `O=C(O)c1ccc2c(=O)n3c(nc2c1)/C(=C/c1ccc(Cl)c([N+](=O)[O-])c1)CC3`, the Potency result is “inactive”. In the case of `O=[N+]([O-])c1ccc2[nH]c3c(c2c1)CCCC3O` (stereo unspecified) it was “inactive”; in that of `CC(C)OCC(O)CN1CCN(C(c2ccccc2)c2ccccc2)CC1` (stereo unspecified), “inactive”; in that of `O=S(O)CNc1ccc(S(=O)(=O)c2ccc(NCS(=O)O)cc2)cc1`, “inactive”.
